# In PubChem BioAssay AID1159580 (chemical genetic matrix, 2015):
# The campaign covered roughly 5,500 compounds. About 2,000 (36%) were called active. Another 18% or so got no clear call; they are omitted. The list shows a part of the results. A number with no mark means an inactive call. No stated cut-off is given here; in the data, active means normalized growth mostly below about 0.91 (no sharp cut-off); inconclusive means no clear call, values can overlap the other calls; inactive means mostly above about 0.92.
# Experiment: chemical genetic growth profiling, strain panel (AID 1159580);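 further: tested at 20 µM; growth read once vehicle control cultures reached saturation at 30 °C; 1 = growth at the plate median or of vehicle wells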
# Details: S. cerevisiae deletion strains, growth OD
# [1] = locus YAL013W, strain DEP1, stronger effect = lower value
# [2] = locus YAL040C, strain CLN3, stronger effect = lower value
# [3] = locus YCL061C, strain MRC1 (second series), stronger effect = lower value
# [4] = locus YDR150W, strain NUM1, stronger effect = lower value
# [5] = locus YDR363W, strain ESC2, stronger effect = lower value
# [6] = locus YER002W, strain NOP16, stronger effect = lower value
# [7] = locus YGR078C, strain PAC10, stronger effect = lower value
# [8] = locus YJR075W, strain HOC1, stronger effect = lower value
# [9] = locus YNL175C, strain NOP13, stronger effect = lower value
# [10] = locus YNL197C, strain WHI3, stronger effect = lower value
# [11] = locus YNL224C, strain SQS1, stronger effect = lower value
# [12] = locus YOR083W, strain WHI5 (second series), stronger effect = lower value
compound,measurement,setting,value
CC(=O)NCCc1ccc(O)c(-c2c(O)c(O)c3c(c2O)C(=O)c2c(cc(O)c(C(=O)O)c2C(=O)O)C3=O)c1,normalized growth,"locus YHR030C, strain SLT2, stronger effect = lower value",1
same,normalized growth,"locus YHR079C, strain IRE1, stronger effect = lower value",1.01
same,normalized growth,"locus YJL095W, strain BCK1, stronger effect = lower value",0.992
same,normalized growth,"locus YJR066W, strain TOR1, stronger effect = lower value",0.931
same,normalized growth,"locus YLR113W, strain HOG1, stronger effect = lower value",1.01
same,normalized growth,"locus YNL183C, strain NPR1, stronger effect = lower value",0.924
same,normalized growth,"locus YOR231W, strain MKK1, stronger effect = lower value",1.03
same,normalized growth,"locus YPL256C, strain CLN2, stronger effect = lower value",1.04
N#CC(=C(\N)Sc1ccccc1N)/C(C#N)=C(/N)Sc1ccccc1N,normalized growth,[1],0.988
same,normalized growth,[2],0.974
same,normalized growth,[3],1.01
same,normalized growth,[4],1.01
same,normalized growth,[5],1
same,normalized growth,[6],1
same,normalized growth,[7],0.99
same,normalized growth,[8],0.97
same,normalized growth,"locus YMR263W, strain SAP30, stronger effect = lower value",1
same,normalized growth,"locus YMR307W, strain GAS1, stronger effect = lower value",0.995
same,normalized growth,"locus YNL153C, strain GIM3, stronger effect = lower value",0.923
same,normalized growth,[9],0.981
same,normalized growth,[10],0.971
same,normalized growth,[11],0.973
same,normalized growth,"locus YNL322C, strain KRE1, stronger effect = lower value",0.988
same,normalized growth,[12],0.763 (active)
same,normalized growth,"locus YPL241C, strain CIN2, stronger effect = lower value",1.01
Cc1nc(N=Nc2cc(S(=O)(=O)O)c3cc([N+](=O)[O-])cc(S(=O)(=O)O)c3c2)c(COP(=O)(O)O)c(C=O)c1O,normalized growth,[1],0.999
same,normalized growth,[2],1.02
same,normalized growth,[3],1
same,normalized growth,[4],0.995
same,normalized growth,[5],1.01
same,normalized growth,[6],1.02
same,normalized growth,[7],1
same,normalized growth,[8],1
same,normalized growth,[9],0.997
same,normalized growth,[10],1
same,normalized growth,[11],1.01
same,normalized growth,[12],1.01
same,normalized growth,"locus YPL055C, strain LGE1, stronger effect = lower value",1.02
